Experimental data reported in PubChem BioAssay (Tox21).
A number with no mark means an inactive call. Inconclusive results are not listed. A call without a number means that no potency is given here. Active and inactive are the calls of the source. Unless noted, the call rests on the fitted dose curve; in most records, active means well fitted curve in the direction sought with a large enough effect in the repeat runs; inconclusive means weak or mixed curves; inactive means no such curve, though single readings can be large; an effect the other way counts as inactive or inconclusive.

Legend:
[1] = qHTS assay to identify small molecule antagonists of the constitutive androstane receptor (CAR) signaling pathway - cell viability counter screen (AID 1224837); further: nearly all actives have a fitted effect of over 45% in size; further: potency means the concentration at half of the fitted maximal effect
How it was run: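 To flag cytotoxic false antagonists, HepG2 hCAR/CYP2B6-2.2kb cells were treated 23 hr with 15-concentration compound series and 50 nM CITCO at 37 C/5% CO2; CellTiter-Fluor fluorescence was the measured end point.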

[2] = qHTS assay to identify small molecule antagonists of the estrogen related receptor signaling pathway with the pleiotropic PPARgamma coactivator (PGC) from Tox21 10K library - cell viability counter screen (AID 1224840; active means well fitted cell-killing curve with a large enough effect in the repeat runs, not every such curve was filed as active; further: nearly all actives have a fitted effect of over 40% in size; further: potency means the concentration at half of the fitted maximal effect)
How it was run: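 Seeded PGC/ERR cells (2,000/well, 6 h, 37 C/5% CO2) get compound by pin tool; 17.5 h incubation at 37 C; CellTiter-Fluor added, 30 min, fluorescence measured.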

[3] = qHTS assay to identify small molecule agonists of the estrogen related receptor signaling pathway with the pleiotropic PPARgamma coactivator (PGC) from Tox21 10K library (AID 1224842); further: nearly all actives have a fitted effect of over 15% in size
How it was run: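 PGC/ERR reporter cells (NTP line) were seeded 2,000 per well, rested 6 h at 37 C/5% CO2, then pin-dosed with compounds in DMSO for 18 h at 37 C; luciferase read by One-Glo luminescence after 30 min at room temperature.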

[4] = biological target: Thyrotropin receptor (Homo sapiens) (UniProt P16473); assay: qHTS assay to identify small molecule agonists of the thyroid stimulating hormone receptor (TSHR) signaling pathway (AID 1224843; calls by dose curve; further: nearly all actives have a fitted effect of over 45% in size; further: potency means the concentration at half of the fitted maximal effect)
How it was run: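 Using 15 concentrations per compound in triplicate, cAMP production was monitored in TSHR-HEK293 cells after 30 min compound incubation at RT; HTRF reagents followed, with fluorescence intensity recorded after 1 h.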

[5] = qHTS assay to identify small molecule agonists of H2AX - cell viability counter screen (AID 1224847; calls by dose curve; further: nearly all actives have a fitted effect of over 30% in size; further: potency means the concentration at half of the fitted maximal effect)
How it was run: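 Cells plated first: CHO-K1, 1000 per well in 10% FBS medium, incubated overnight at 37C. Then 15-point compound titration added (final DMSO 0.76%) for 3 hr. Finally CellTiter-Glo added and luminescence read.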

[6] = qHTS assay to identify small molecule agonists of the estrogen related receptor (ERR) signaling pathway from Tox21 library (AID 1224849; calls by dose curve; further: nearly all actives have a fitted effect of over 15% in size); settings: ERR reporter cell line, ONE-Glo luciferase, 18 h; at 92.4 µM (top of the series) unless noted
How it was run: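 Tox21 compounds tested for ERR agonism in an NTP reporter cell line: 18 h treatment at 37 C, then ONE-Glo luminescence.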

[7] = qHTS RealTime-Glo MT Cell Viability Assay in HepG2 cells - 24 hour (AID 1224867); further: nearly all actives have a fitted effect of over 50% in size; further: potency means the concentration at half of the fitted maximal effect
How it was run: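 qHTS, HepG2, 600 cells/well, RealTime-Glo (NanoLuc + prosubstrate) added with cells; 5 h preincubation; DMSO compound addition; 37 C; luminescence at 0/8/16/24/32/40 h.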

[8] = A CellTox Green Cytotoxicity Assay to monitor cytotoxicity in HEK293 cells - 0 hour (AID 1224869); further: nearly all actives have a fitted effect of over 50% in size
How it was run: (§1)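 Tox21 screen in HEK293: membrane-impermeant cyanine dye fluoresces on binding dead-cell DNA; compound pinned 5 h post-seeding, plates held at 37 C, signal read repeatedly through 40 h.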

[9] = A CellTox Green Cytotoxicity Assay to monitor cytotoxicity in HEK293 cells - 40 hour (AID 1224871); further: nearly all actives have a fitted effect of over 45% in size; further: potency means the concentration at half of the fitted maximal effect
How it was run: as §1

[10] = qHTS assay to identify small molecule agonists of the constitutive androstane receptor (CAR) signaling pathway - cell viability counter screen (AID 1224836); further: nearly all actives have a fitted effect of over 45% in size; further: potency means the concentration at half of the fitted maximal effect
How it was run: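 HepG2-CYP2B6-hCAR, 2500 cells/well, 4 h pre-incubation; cpd 15 conc + PK11195 0.75 uM final; 23 h, 37 C/5% CO2; CellTiter-Fluor, fluorescence.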

[11] = qHTS assay to identify small molecule agonists of H2AX (AID 1224845; active means well fitted activation curve with a large enough effect in the signal ratio in the repeat runs, not every such curve was filed as active; the % refers to the signal ratio; further: potency means the concentration at half of the fitted maximal effect)
How it was run: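 Wild-type CHO-K1 cells plated overnight, then exposed 3 hr at 37C to compounds at 15 concentrations (0.76% DMSO). Lysed, then HTRF anti-pH2AX(S139)-cryptate/anti-H2AX-d2 detection after 24 hr at room temperature; emissions 665 and 620 nm.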

[12] = qHTS assay to identify small molecule agonists of the hypoxia (HIF-1) signaling pathway (AID 1224846; active means well fitted activation curve with a large enough effect in the signal ratio in the repeat runs, not every such curve was filed as active; the % refers to the signal ratio)
How it was run: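 Reporter induction in HRE-bla ME-180 cells is taken as agonism: cells sit 5 hrs after plating, receive compounds or DMSO only, incubate 17 hrs at 37C under 5% CO2, and are loaded with CCF4-AM for beta-lactamase FRET measurement.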

[13] = qHTS RealTime-Glo MT Cell Viability Assay in HepG2 cells - 40 hour (AID 1224870); further: nearly all actives have a fitted effect of over 50% in size; further: potency means the concentration at half of the fitted maximal effect
How it was run: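 HepG2 cells mixed with RealTime-Glo MT reagents (NanoLuc plus cell-permeant prosubstrate) were seeded at 600 cells/well, incubated 5 h at 37 C/5% CO2, then pinned with compounds in DMSO; nonlytic luminescence tracked viability during 40 h treatment.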

[14] = biological target: Nuclear receptor subfamily 1 group I member 3 (Homo sapiens) (UniProt Q14994); assay: qHTS assay to identify small molecule antagonists of the constitutive androstane receptor (CAR) signaling pathway (AID 1224838);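 further: HepG2 cells stably expressing hCAR with CYP2B6 luciferase reporter stimulated by CITCO; nearly all actives have a fitted effect of over 40% in size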
How it was run: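 Human hepatoma HepG2 cells expressing hCAR and a CYP2B6 promoter (2.2 kb) luciferase construct; compound titration (15 points) with 50 nM CITCO final, 24 h at 37 C/5% CO2; luminescence via ONE-Glo after 30 min at room temperature.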

[15] = qHTS assay to identify small molecule antagonists of the estrogen related receptor signaling pathway with the pleiotropic PPARgamma coactivator (PGC) from Tox21 10K library (AID 1224841; call rule not given here; further: potency means the concentration at half of the fitted maximal effect; actives are mostly falling curves and most rising ones were filed inactive; nearly all actives have a fitted effect of over 50% in size)
How it was run: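 Test chemicals dissolved in DMSO were applied to pre-incubated (6 h) PGC/ERR cells at 2,000 cells/well for an 18 h, 37 C treatment; reporter luminescence was then read using One-Glo.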

[16] = qHTS assay to identify small molecule agonists of the hypoxia (HIF-1) signaling pathway - cell viability counter screen (AID 1224844; calls by dose curve; further: nearly all actives have a fitted effect of over 50% in size; further: potency means the concentration at half of the fitted maximal effect)
How it was run: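 HRE-bla ME-180; 0.5% dFBS; cpd 17 h, 37C, 5% CO2; CellTiter-Glo lum., 30 min RT, post-FRET read, same wells.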

[17] = qHTS assay to identify small molecule antagonists of the estrogen related receptor (ERR) signaling pathway from Tox21 library (AID 1224848)
How it was run: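 Tox21 10K compounds in DMSO tested for ERR pathway antagonism in NTP's ERR cell line; 18 h, 37 C exposure; ONE-Glo luminescence.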

[18] = qHTS RealTime-Glo MT Cell Viability Assay in HEK293 cells - 32 hour (AID 1224868); further: nearly all actives have a fitted effect of over 50% in size; further: potency means the concentration at half of the fitted maximal effect
How it was run: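 Assay medium contained NanoLuc luciferase plus cell-permeant prosubstrate, added with HEK293 cells at 600 cells/well. After 5 h at 37 C/5% CO2 compounds were added; plates stayed at 37 C for 40 h with serial luminescence reads.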

[19] = biological target: Nuclear receptor subfamily 1 group I member 3 (Homo sapiens) (UniProt Q14994); assay: qHTS assay to identify small molecule agonists of the constitutive androstane receptor (CAR) signaling pathway (AID 1224839); further: nearly all actives have a fitted effect of over 15% in size; further: potency means the concentration at half of the fitted maximal effect;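 on activation: HepG2 cells stably carrying human CAR and a CYP2B6 luciferase reporter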
How it was run: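 HepG2-CYP2B6-hCAR cells, 2500/well, 4 h pre-incubation; compounds 15 conc.; PK11195 0.75 uM final; 24 h, 37 C/5% CO2; ONE-Glo luciferase read.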

Sequence of Thyrotropin receptor (Homo sapiens) (P16473 whole entry, looked up): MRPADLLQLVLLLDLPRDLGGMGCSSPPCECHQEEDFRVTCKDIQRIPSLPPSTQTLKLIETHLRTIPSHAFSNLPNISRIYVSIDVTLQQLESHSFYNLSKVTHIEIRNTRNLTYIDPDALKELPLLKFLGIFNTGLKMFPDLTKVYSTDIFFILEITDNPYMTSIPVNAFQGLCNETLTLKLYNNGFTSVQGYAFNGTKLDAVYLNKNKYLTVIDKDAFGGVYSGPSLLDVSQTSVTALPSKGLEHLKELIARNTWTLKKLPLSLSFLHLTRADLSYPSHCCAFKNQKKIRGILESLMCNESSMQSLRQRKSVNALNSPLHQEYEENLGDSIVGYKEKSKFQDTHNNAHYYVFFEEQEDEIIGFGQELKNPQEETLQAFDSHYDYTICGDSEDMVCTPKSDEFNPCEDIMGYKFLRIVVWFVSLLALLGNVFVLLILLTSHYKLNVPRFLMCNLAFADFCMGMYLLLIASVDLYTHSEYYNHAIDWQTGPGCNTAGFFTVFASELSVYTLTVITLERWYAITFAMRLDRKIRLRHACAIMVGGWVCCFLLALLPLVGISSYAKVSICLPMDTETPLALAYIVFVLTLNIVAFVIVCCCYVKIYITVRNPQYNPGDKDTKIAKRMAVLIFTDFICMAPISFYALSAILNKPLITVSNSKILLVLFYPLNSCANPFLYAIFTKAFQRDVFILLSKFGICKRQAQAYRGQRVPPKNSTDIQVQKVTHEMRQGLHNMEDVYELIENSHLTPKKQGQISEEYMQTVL
Sequence of Nuclear receptor subfamily 1 group I member 3 (Homo sapiens) (Q14994 whole entry, looked up): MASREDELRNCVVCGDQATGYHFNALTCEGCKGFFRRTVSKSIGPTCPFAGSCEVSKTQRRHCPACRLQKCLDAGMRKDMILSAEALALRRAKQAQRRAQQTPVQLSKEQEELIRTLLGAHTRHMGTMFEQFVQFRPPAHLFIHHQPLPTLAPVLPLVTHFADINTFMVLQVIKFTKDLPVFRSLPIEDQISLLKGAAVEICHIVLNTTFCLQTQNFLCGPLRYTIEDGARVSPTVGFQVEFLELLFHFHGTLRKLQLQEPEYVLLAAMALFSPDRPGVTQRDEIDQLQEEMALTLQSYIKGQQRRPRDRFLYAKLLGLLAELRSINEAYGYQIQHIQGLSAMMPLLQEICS

In the case of `Oc1ccc(C2(c3ccc(O)cc3)c3ccccc3-c3ccccc32)cc1`, the Potency [1] is reported as 61.1 µM (active), the Potency [2] is reported as 61.1 µM (active) and the Potency [3] is reported as “inactive”. The Potency [4] was 54.5 µM (active), the Potency [5] was 89.8 µM (active) and the activity change, positive = activation [6] was -78.7%. For the same molecule, the Potency [7] was 54.9 µM (active), the Potency [8] was “inactive” and the Potency [9] was “inactive”.

For `CC(=O)[O-].[Tl+]`, the Potency [10] was “inactive”, the Potency [1] was “inactive” and the Potency [2] was “inactive”. The Potency [11] was “inactive”, the outcome [12] was “inactive” and the Potency [5] was “inactive”. The Potency [7] was “inactive”, the Potency [8] was “inactive” and the Potency [13] was “inactive”. The Potency [9] was “inactive”.

With `CC1(c2ccc(Oc3ccccc3)cc2)OC(=O)N(Nc2ccccc2)C1=O` (centres undefined) the Potency [14] was “inactive”, the Potency [15] was 4.89 µM (active) and the Potency [3] was “inactive”. For the same molecule, the Potency [16] was 22 µM (active), the Potency [5] was 50.8 µM (active) and the Potency [17] was 2.45 µM (active). For the same molecule, the activity change, positive = activation [6] was -64.5%, the Potency [7] was 49.3 µM (active) and the Potency [18] was 43.9 µM (active). The Potency [8] was “inactive”.

In the case of `BrCC(Br)c1ccccc1` (centres undefined), the Potency [10] is reported as “inactive”, the Potency [1] is reported as “inactive” and the Potency [2] is reported as “inactive”. For the same molecule, the Potency [4] was “inactive”, the Potency [16] was “inactive” and the Potency [11] was “inactive”. For the same molecule, the outcome [12] was “inactive”, the Potency [5] was “inactive” and the Potency [7] was “inactive”. For the same molecule, the Potency [18] was “inactive”, the Potency [8] was “inactive” and the Potency [13] was “inactive”.

In the case of `CCCCCCCCc1ccc(O)cc1`, the Potency [10] is reported as 69 µM (active), the Potency [14] is reported as “inactive” and the Potency [19] is reported as 48.9 µM (active). For the same molecule, the Potency [4] was “inactive”, the Potency [16] was 39.1 µM (active) and the Potency [11] was 36 µM (active). For the same molecule, the Potency [5] was 25.5 µM (active), the Potency [18] was 5.53 µM (active) and the Potency [9] was 19.6 µM (active).

With `NC(=O)c1ccc(N)nc1` the Potency [10] was “inactive”, the Potency [1] was “inactive” and the Potency [14] was “inactive”. For the same molecule, the Potency [2] was “inactive”, the Potency [16] was 15.5 µM (active) and the Potency [11] was “inactive”. For the same molecule, the outcome [12] was “inactive”, the Potency [5] was “inactive” and the Potency [7] was “inactive”. The Potency [8] was “inactive”, the Potency [13] was “inactive” and the Potency [9] was “inactive”.

With `COc1ccc([N+](=O)[O-])cc1O` the Potency [10] was “inactive”, the Potency [1] was “inactive” and the Potency [2] was “inactive”. For the same molecule, the Potency [4] was “inactive”, the Potency [16] was “inactive” and the Potency [11] was “inactive”. For the same molecule, the outcome [12] was “inactive”, the Potency [5] was “inactive” and the Potency [7] was “inactive”. For the same molecule, the Potency [18] was “inactive”, the Potency [8] was “inactive” and the Potency [9] was “inactive”.

For `[CH3][Hg][Cl]`, the Potency [10] was 24.3 µM (active), the Potency [19] was “inactive” and the Potency [2] was 38.5 µM (active). For the same molecule, the Potency [4] was “inactive”, the Potency [16] was 10.9 µM (active) and the Potency [5] was 50.4 µM (active). The Potency [7] was 10.9 µM (active), the Potency [18] was 4.35 µM (active) and the Potency [8] was “inactive”. For the same molecule, the Potency [13] was 10.9 µM (active).

For `Clc1ccc(CCC(Cn2ccnc2)Sc2c(Cl)cccc2Cl)cc1` (centres undefined), the Potency [10] was “inactive”, the Potency [14] was “inactive” and the Potency [19] was 29.8 µM (active). The Potency [16] was 23.9 µM (active), the Potency [17] was 18.8 µM (active) and the activity change, positive = activation [6] was -61.6% [at 42.5 µM]. The Potency [18] was 9.52 µM (active), the Potency [8] was “inactive” and the Potency [13] was “inactive”. For the same molecule, the Potency [9] was “inactive”.
